# Measurements as given in PubChem BioAssay (EPA / NIEHS).
# “And” between values parts separate entries of the source, which are not always exact repeats. Equal values may be shown once. Inconclusive results are not listed. The source holds several records for some structures; these can differ, active in one and inactive in another. The source made the active and inactive calls. The calls were made as follows, unless noted: active = hit-call score of the fitted dose curve at least 0.9, where 1 is the maximum; inconclusive = response in the unintended direction; inactive = score below 0.9.
# How the values were obtained:
# [1] = target: Estrogen receptor beta (Homo sapiens) (UniProt Q92731); experiment: OT_ER_ERbERb_1440: Odyssey Thera (OT) 24-hour HEK293T Protein-Complementation Assay for Estrogen Receptor-beta/-beta Homodimer (AID 2283380);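 also: fluorescence gain from ER beta LBD homodimer complementation read by laser scanning cytometry; scored as signal increase over DMSO baseline for both agonists and antagonists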
# Method in brief: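 HEK293T cells stably expressing human ER-beta LBD (aa 310-547) PCA homodimer pair, dosed 24 h; formaldehyde-fixed, Draq5-stained. Readout: increase in nuclear (agonist) or nuclear plus cytoplasmic (antagonist) fluorescence intensity versus DMSO, gain-of-signal fitting.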
# [2] = target: Estrogen receptor (Homo sapiens) (UniProt P03372); experiment: OT_ERa_GFPERaERE_0480: Odyssey Thera (OT) 8-hour HeLa Transcription Induction Assay for Estrogen Receptor (AID 2283381; active = hit-call score of the fitted dose curve at least 0.9, where 1 is the maximum; inactive = score below 0.9)
# Method in brief: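 Cells (HeLa) receive compound; after 8 h, reporter fluorescence is imaged and quantified by high-content analysis. Gain-of-signal relative to DMSO gives the endpoint.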
# [3] = target: Retinoic acid receptor RXR-alpha (Homo sapiens) (UniProt P19793); experiment: OT_NURR1_NURR1RXRa_0480: Odyssey Thera (OT) 8-hour HEK293T Protein Complementation Assay for Nurr1/retinoid X receptor (RXR) (AID 2283385)
# Method in brief: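 Compounds are applied to HEK293T cells carrying Nurr1 and RXRα linked to reporter fragments. After 8 h, fluorescence intensity reports heterodimer formation, with DMSO as baseline.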
# [4] = target: Retinoic acid receptor RXR-alpha (Homo sapiens) (UniProt P19793); experiment: OT_NURR1_NURR1RXRa_1440: Odyssey Thera (OT) 24-hour HEK293T Protein Complementation Assay for Nurr1/retinoid X receptor (RXR) (AID 2283386)
# Method in brief: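 Measured as fluorescence from a reconstituted split reporter, this 24 h HEK293T complementation assay scores compound-induced gain of Nurr1/RXRα association relative to DMSO.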
# [5] = target: Peroxisome proliferator-activated receptor gamma (Homo sapiens) (UniProt P37231); experiment: OT_PPARg_PPARgSRC1_0480: Odyssey Thera (OT) 8-hour Protein-Complementation Assay for Peroxisome Proliferator-activated Receptor Gamma / SRC-1 Co-activator (AID 2283387);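 also: nuclear to cytoplasmic split Venus YFP fluorescence ratio reporting PPARg SRC-1 interaction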
# Method in brief: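 Protein-fragment complementation of split Venus YFP reports PPARg/SRC-1 interaction in HEK293T (transfected 48 h before treatment), exposed 8 h. Readout: N/C fluorescence ratio at 488 nm from imaging, Draq5 for segmentation, positive fit relative to DMSO.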
# [6] = target: Peroxisome proliferator-activated receptor gamma (Homo sapiens) (UniProt P37231); experiment: OT_PPARg_PPARgSRC1_1440: Odyssey Thera (OT) 24-hour Protein-Complementation Assay for Peroxisome Proliferator-activated Receptor Gamma/ SRC-1 Co-activator (AID 2283388);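 also: nuclear to cytoplasmic ratio of reconstituted Venus YFP fluorescence in fixed imaged cells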
# Method in brief: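 Readout: nuclear-to-cytoplasmic 488 nm fluorescence ratio, ≥350 cells per image, 8 images per well, after 24 h compound exposure of HEK293T expressing PPARg/SRC-1 split-YFP fusions. Activity fitted in positive direction against DMSO.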
# [7] = target: mouse Estrogen Receptor alpha (Era), Esr1 (gene 13982) (UniProt P19785); experiment: NVS_NR_mERa: NovaScreen (NVS) Nuclear Receptor Binding Assay for mouse Estrogen Receptor alpha (Era) (AID 2283378);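 also: hit means loss of bound radioligand signal relative to DMSO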
# Method in brief: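 Filter scintillation counts of bound radioligand, measured 18 h post-dose, gave the readout; decreased signal relative to DMSO controls indicated displacement from mouse Era. Primary screen ran in duplicate at 25 uM; active chemicals were retested across concentrations.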
# [8] = target: Bile acid receptor (Homo sapiens) (UniProt Q96RI1); experiment: OT_FXR_FXRSRC1_1440: Odyssey Thera (OT) 24-hour HEK293T Protein-Complementation Assay for Farnesoid X receptor/SRC-1 Co-activator (AID 2283384)
# Method in brief: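 Cell-based binding reporter: interaction of FXR with SRC-1 brings reporter fragments together, giving a fluorescence signal read 24 h after dosing of HEK293T cells.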
# [9] = CEETOX_H295R_OHPREG: CeeTox H295R High-throughput Steroidogenesis Assay for OH-Pregnenolone (OHPREG) (AID 2283434; active = hit-call score of the fitted dose curve at least 0.9, where 1 is the maximum; inactive = score below 0.9); settings: actives raise or lower the signal
# Method in brief: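 Human adrenal H295R cells were prestimulated 48 h with 10 uM forskolin, then exposed 48 h to chemical in 0.1% DMSO. Medium 17alpha-hydroxypregnenolone was quantified by HPLC-MS/MS after MTBE extraction; bidirectional fitting versus DMSO baseline.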
# [10] = CEETOX_H295R_OHPROG: CeeTox H295R High-throughput Steroidogenesis Assay for OH-Progesterone (OHPROG) (AID 2283435; active = hit-call score of the fitted dose curve at least 0.9, where 1 is the maximum; inactive = score below 0.9); settings: actives raise or lower the signal
# Method in brief: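 Secreted 17alpha-hydroxyprogesterone is read by tandem MS from media of forskolin-primed H295R cells dosed with chemical for 48 h. Activity is fitted in both directions against DMSO baseline; cytotoxic concentrations are re-tested diluted.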
# [11] = target: Agonist Androgen Response Element (ARE), AR (gene 367) (UniProt P10275); experiment: OT_AR_ARELUC_AG_1440: Odyssey Thera (OT) 24-hour CHO-K1 Luciferase Assay for Agonist Androgen Response Element (ARE) (AID 2283379)
# Method in brief: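 Seed CHO-K1 cells; dose compounds for 24 h; add D-luciferin plus ATP in PBS; read luminescence. Signal increase relative to vehicle defines agonist activity, with at least 3 replicate wells per sample.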
# [12] = target: Estrogen receptor (Homo sapiens) (UniProt P03372); experiment: OT_ERa_GFPERaERE_0120: Odyssey Thera (OT) 2-hour HeLa Transcription Induction Assay for Estrogen Receptor (AID 2283382)
# Method in brief: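 Measures ESR1 pathway reporter gain-of-signal in HeLa cells after a 2-hour treatment, detected as fluorescent protein induction by microscopy, DMSO as baseline.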
# [13] = target: Bile acid receptor (Homo sapiens) (UniProt Q96RI1); experiment: OT_FXR_FXRSRC1_0480: Odyssey Thera (OT) 8-hour HEK293T Protein-Complementation Assay for Farnesoid X receptor/SRC-1 Co-activator (AID 2283383)
# Method in brief: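 Co-activator recruitment to FXR was measured in living HEK293T cells, where interaction of the two fused partners restored an active fluorescent reporter. Signal gain after 8 h treatment was referenced to DMSO.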
# [14] = CEETOX_H295R_ANDR: CeeTox H295R High-throughput Steroidogenesis Assay for Androstenedione (ANDR) (AID 2283436; active = hit-call score of the fitted dose curve at least 0.9, where 1 is the maximum; inactive = score below 0.9); settings: actives raise or lower the signal
# Method in brief: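 H295R human adrenal cells (passages ≤10) were exposed to test chemicals for 48 h; androstenedione in medium was MTBE-extracted and quantified by HPLC-MS/MS against a 7-point standard curve. Bidirectional fitting used DMSO as baseline.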
# [15] = CEETOX_H295R_ESTRONE: CeeTox H295R High-throughput Steroidogenesis Assay for Estrone (AID 2283441; active = hit-call score of the fitted dose curve at least 0.9, where 1 is the maximum; inactive = score below 0.9;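 also: estrone secreted into medium measured by LC-MS/MS after dansyl derivatization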); settings: actives raise or lower the signal
# Method in brief: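 H295R cells; 48 h forskolin (10 uM) prestimulation; 48 h compound exposure, 0.1% DMSO final. Medium estrone: MTBE extraction, dansyl derivatization, HPLC-MS/MS. Bidirectional fit vs DMSO.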
# [16] = CEETOX_H295R_11DCORT: CeeTox H295R High-throughput Steroidogenesis Assay for 11-Deoxycortisol (11DCORT) (AID 2283432; active = hit-call score of the fitted dose curve at least 0.9, where 1 is the maximum; inactive = score below 0.9); settings: actives raise or lower the signal
# Method in brief: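 Human adrenal H295R cells were prestimulated with 10 uM forskolin for 48 h, then exposed to test chemical (0.1% DMSO final) for 48 h. Medium 11-deoxycortisol was quantified by MTBE extraction and HPLC-MS/MS; bidirectional fitting relative to DMSO.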
# [17] = CEETOX_H295R_CORTIC: CeeTox H295R High-throughput Steroidogenesis Assay for Corticosterone (CORTIC) (AID 2283437; active = hit-call score of the fitted dose curve at least 0.9, where 1 is the maximum; inactive = score below 0.9;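 also: corticosterone secreted into medium quantified by mass spectrometry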); settings: actives raise or lower the signal
# Method in brief: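 H295R cells were prestimulated 48 h with 10 uM forskolin, then exposed 48 h to test chemical in 0.1% DMSO. Medium corticosterone was MTBE-extracted and quantified by HPLC-MS/MS; bidirectional fit versus DMSO baseline.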
# [18] = CEETOX_H295R_CORTISOL: CeeTox H295R High-throughput Steroidogenesis Assay for Cortisol (AID 2283438; active = hit-call score of the fitted dose curve at least 0.9, where 1 is the maximum; inactive = score below 0.9;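 also: cortisol secreted into medium quantified by LC-MS/MS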); settings: actives raise or lower the signal
# Method in brief: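 Human adrenocortical H295R cells (passage ≤10) received test chemicals for 48 h after forskolin priming. Secreted cortisol was measured by LC-MS/MS.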
# [19] = CEETOX_H295R_DOC: CeeTox H295R High-throughput Steroidogenesis Assay for DOC (AID 2283439; active = hit-call score of the fitted dose curve at least 0.9, where 1 is the maximum; inactive = score below 0.9); settings: actives raise or lower the signal
# Method in brief: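 Secreted DOC was quantified from H295R media by HPLC-MS/MS after 48 h chemical exposure following 48 h forskolin (10 uM) prestimulation. Values were fitted in both directions relative to DMSO, the negative control and baseline.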
# [20] = CEETOX_H295R_ESTRADIOL: CeeTox H295R High-throughput Steroidogenesis Assay for Estradiol (AID 2283440; active = hit-call score of the fitted dose curve at least 0.9, where 1 is the maximum; inactive = score below 0.9;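 also: estradiol secreted into medium quantified by LC-MS/MS after dansyl derivatisation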); settings: actives raise or lower the signal
# Method in brief: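 H295R, 48 h forskolin (10 uM) prestim → 48 h compound, 0.1% DMSO final. Estradiol in medium: MTBE extraction, dansyl chloride derivatization, LC-MS/MS. Fit bidirectional vs DMSO baseline; MTT viability in same wells.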
# Sequence of Estrogen receptor beta (Homo sapiens) (Q92731 whole entry, looked up, the tested form may be a part): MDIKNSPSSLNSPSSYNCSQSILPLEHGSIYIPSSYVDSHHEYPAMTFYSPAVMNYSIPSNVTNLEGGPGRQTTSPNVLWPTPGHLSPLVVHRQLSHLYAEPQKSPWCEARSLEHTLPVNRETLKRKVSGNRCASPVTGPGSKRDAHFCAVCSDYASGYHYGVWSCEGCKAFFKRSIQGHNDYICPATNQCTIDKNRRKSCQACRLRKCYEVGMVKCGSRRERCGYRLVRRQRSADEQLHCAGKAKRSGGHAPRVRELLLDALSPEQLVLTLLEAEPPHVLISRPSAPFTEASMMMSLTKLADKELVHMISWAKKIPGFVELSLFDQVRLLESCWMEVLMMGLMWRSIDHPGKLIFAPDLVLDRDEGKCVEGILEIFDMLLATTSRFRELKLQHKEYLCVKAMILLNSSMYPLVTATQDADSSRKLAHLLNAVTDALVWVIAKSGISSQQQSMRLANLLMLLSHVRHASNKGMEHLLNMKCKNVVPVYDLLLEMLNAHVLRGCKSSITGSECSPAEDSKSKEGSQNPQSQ
# Sequence of Peroxisome proliferator-activated receptor gamma (Homo sapiens) (P37231 whole entry, looked up, the tested form may be a part): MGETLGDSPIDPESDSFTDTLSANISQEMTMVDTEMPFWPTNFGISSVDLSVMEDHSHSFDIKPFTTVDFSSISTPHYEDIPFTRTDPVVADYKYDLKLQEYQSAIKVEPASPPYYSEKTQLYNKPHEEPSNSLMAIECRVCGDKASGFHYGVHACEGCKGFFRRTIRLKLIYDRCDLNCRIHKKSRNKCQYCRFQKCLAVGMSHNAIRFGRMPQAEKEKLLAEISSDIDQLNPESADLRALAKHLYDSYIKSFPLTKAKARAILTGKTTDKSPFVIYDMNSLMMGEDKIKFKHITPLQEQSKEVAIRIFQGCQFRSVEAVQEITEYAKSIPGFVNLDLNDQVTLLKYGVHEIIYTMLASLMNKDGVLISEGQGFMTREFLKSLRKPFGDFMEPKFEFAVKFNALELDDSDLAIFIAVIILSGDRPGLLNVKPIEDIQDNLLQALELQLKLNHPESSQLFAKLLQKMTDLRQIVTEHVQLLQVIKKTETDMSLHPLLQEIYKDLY
# Sequence of Retinoic acid receptor RXR-alpha (Homo sapiens) (P19793 whole entry, looked up, the tested form may be a part): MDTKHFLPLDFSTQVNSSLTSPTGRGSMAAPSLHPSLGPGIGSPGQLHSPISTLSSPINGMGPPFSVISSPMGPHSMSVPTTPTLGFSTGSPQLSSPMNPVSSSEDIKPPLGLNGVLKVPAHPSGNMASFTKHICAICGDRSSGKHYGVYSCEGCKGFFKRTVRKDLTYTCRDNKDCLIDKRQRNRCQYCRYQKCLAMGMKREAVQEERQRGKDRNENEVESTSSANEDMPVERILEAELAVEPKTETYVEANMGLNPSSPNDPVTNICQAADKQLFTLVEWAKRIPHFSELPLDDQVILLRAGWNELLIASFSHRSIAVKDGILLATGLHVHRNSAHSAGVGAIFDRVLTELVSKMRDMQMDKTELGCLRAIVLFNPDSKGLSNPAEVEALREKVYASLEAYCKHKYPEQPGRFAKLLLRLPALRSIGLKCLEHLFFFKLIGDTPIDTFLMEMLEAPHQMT
# Sequence of Bile acid receptor (Homo sapiens) (Q96RI1 whole entry, looked up, the tested form may be a part): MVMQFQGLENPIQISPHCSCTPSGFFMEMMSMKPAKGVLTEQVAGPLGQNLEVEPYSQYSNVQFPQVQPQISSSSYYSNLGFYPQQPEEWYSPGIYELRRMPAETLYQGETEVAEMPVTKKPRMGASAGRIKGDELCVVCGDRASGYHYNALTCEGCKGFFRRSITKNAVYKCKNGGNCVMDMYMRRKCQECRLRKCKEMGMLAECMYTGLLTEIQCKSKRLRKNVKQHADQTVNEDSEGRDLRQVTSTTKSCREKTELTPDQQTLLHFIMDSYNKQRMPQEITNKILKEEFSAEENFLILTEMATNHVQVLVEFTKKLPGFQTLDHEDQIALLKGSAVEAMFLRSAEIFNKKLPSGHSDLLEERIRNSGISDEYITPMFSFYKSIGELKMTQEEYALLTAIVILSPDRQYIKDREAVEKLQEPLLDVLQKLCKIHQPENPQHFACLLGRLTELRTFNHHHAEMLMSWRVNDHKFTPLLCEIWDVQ
# Sequence of Estrogen receptor (Homo sapiens) (P03372 whole entry, looked up): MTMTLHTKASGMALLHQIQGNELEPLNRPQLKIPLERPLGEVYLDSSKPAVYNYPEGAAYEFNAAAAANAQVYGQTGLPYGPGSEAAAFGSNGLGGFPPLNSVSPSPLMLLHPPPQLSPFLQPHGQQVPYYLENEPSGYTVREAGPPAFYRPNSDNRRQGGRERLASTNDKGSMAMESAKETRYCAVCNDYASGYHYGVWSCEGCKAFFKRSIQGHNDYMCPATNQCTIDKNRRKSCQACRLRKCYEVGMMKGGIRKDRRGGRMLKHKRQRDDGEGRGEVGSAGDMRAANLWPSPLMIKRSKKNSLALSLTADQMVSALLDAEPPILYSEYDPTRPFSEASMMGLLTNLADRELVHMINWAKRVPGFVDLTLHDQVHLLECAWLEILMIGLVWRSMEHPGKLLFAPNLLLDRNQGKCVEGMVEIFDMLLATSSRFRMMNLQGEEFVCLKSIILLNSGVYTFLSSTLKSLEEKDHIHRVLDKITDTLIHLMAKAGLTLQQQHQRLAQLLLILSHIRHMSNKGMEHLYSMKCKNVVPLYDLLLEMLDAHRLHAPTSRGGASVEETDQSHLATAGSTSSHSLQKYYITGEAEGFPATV
# Sequence of mouse Estrogen Receptor alpha (Era), Esr1 (gene 13982) (P19785 whole entry, looked up): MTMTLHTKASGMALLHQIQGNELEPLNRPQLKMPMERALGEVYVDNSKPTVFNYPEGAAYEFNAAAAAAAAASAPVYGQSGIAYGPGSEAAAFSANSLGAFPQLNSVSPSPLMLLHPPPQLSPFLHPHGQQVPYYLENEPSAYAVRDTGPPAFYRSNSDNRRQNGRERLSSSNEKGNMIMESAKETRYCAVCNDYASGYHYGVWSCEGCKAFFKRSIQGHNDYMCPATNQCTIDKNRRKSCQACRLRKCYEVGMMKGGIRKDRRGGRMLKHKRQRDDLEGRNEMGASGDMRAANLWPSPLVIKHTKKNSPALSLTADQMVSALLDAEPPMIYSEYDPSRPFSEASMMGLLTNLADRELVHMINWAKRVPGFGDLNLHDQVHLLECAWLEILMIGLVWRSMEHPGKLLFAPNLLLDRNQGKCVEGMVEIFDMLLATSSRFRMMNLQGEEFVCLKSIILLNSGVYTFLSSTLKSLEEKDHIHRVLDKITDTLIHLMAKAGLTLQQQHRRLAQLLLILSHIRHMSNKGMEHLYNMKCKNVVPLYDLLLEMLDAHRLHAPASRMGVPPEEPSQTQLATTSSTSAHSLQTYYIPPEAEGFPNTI
# Sequence of Agonist Androgen Response Element (ARE), AR (gene 367) (P10275 whole entry, looked up): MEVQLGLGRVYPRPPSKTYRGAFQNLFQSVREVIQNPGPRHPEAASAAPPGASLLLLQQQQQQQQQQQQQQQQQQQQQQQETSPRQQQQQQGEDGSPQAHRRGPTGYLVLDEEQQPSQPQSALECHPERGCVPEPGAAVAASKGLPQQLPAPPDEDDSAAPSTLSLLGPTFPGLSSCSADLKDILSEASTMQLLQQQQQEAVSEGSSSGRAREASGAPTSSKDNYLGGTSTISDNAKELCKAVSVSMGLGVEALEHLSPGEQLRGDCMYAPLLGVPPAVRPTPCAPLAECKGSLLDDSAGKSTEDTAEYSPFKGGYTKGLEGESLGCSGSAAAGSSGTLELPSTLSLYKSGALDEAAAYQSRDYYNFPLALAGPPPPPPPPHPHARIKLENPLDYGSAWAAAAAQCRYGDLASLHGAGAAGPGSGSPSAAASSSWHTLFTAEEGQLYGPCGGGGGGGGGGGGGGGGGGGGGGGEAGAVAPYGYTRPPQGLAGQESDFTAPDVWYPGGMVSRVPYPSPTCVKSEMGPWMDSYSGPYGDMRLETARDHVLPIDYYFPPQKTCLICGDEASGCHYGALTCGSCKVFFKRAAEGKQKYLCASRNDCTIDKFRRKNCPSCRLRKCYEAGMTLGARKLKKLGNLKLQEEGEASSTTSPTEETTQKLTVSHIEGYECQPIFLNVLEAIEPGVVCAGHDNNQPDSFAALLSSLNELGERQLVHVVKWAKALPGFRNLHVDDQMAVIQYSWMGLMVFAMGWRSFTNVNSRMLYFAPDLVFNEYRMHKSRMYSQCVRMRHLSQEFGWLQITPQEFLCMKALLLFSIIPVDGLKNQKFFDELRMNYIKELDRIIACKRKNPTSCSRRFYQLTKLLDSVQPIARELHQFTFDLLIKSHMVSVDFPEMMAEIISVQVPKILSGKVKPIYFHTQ
compound,measurement,setting,value
CCOc1nc(F)cc2nc(S(=O)(=O)Nc3c(Cl)cccc3Cl)nn12,outcome,[1],inactive
same,outcome,[2],inactive
same,outcome,[3],inactive
same,outcome,[4],inactive
same,outcome,[5],inactive
same,outcome,[6],inactive
CNC(=O)Oc1cccc2ccccc12,outcome,[7],inactive
same,outcome,[8],inactive
same,outcome,[3],inactive
same,outcome,[9],inactive
same,outcome,[10],inactive
CCOP(=O)(OCC)Oc1nc(Cl)c(Cl)cc1Cl,outcome,[11],inactive
same,outcome,[1],inactive
same,outcome,[12],inactive
same,outcome,[3],inactive
same,AC50,[4],9.87 µM (active)
same,outcome,[4],inactive
same,outcome,[5],inactive
same,outcome,[6],inactive
CCOc1cc(C(C)(C)C)ccc1C1COC(c2c(F)cccc2F)=N1 (centres undefined),outcome,[1],inactive
same,outcome,[2],inactive
same,AC50,[13],1.27 µM (active)
same,AC50,[8],31.6 µM (active)
same,outcome,[3],inactive
same,AC50,[4],18.5 µM (active) and 20.6 µM (active)
same,outcome,[5],inactive
same,outcome,[6],inactive
same,outcome,[10],inactive
same,outcome,[14],inactive
same,outcome,[15],inactive
COC(=O)NC(=S)Nc1ccccc1NC(=S)NC(=O)OC,outcome,[7],inactive
same,outcome,[1],inactive
same,outcome,[12],inactive
same,outcome,[13],inactive
same,outcome,[8],inactive
same,outcome,[4],inactive
same,outcome,[5],inactive
same,outcome,[6],inactive
same,outcome,[16],inactive
same,outcome,[9],inactive
same,outcome,[10],inactive
same,outcome,[17],inactive
same,outcome,[18],inactive
same,outcome,[19],inactive
same,outcome,[20],inactive
same,outcome,[15],inactive
Cn1c(-c2ccccc2)cc(-c2ccccc2)[n+]1C,outcome,[1],inactive
same,outcome,[3],inactive
same,outcome,[4],inactive
same,outcome,[5],inactive
same,outcome,[6],inactive
Nc1cnn(-c2ccccc2)c(=O)c1Cl,outcome,[1],inactive
same,outcome,[4],inactive
same,outcome,[5],inactive
same,outcome,[6],inactive
same,outcome,[16],inactive
same,outcome,[9],inactive
same,outcome,[10],inactive
same,outcome,[17],inactive
same,outcome,[18],inactive
same,outcome,[19],inactive
same,outcome,[20],inactive
same,outcome,[15],inactive
CC(C)Nc1nc(Cl)nc(NC(C)C)n1,outcome,[1],inactive
same,outcome,[4],inactive
same,outcome,[5],inactive
same,outcome,[6],inactive
same,outcome,[9],inactive
same,outcome,[10],inactive
same,outcome,[20],inactive
same,AC50,[15],23.1 µM (active)
COc1cc(OC)nc(NC(=O)NS(=O)(=O)c2ncccc2OCC(F)(F)F)n1,outcome,[1],inactive
same,outcome,[13],inactive
same,outcome,[8],inactive
same,outcome,[4],inactive
same,outcome,[5],inactive
same,outcome,[6],inactive
CN=C=S,outcome,[12],inactive
same,outcome,[13],inactive
same,outcome,[8],inactive
same,outcome,[3],inactive
same,outcome,[4],inactive
same,outcome,[5],inactive
same,outcome,[6],inactive
